Measured values published in PubChem BioAssay (EPA / NIEHS).
Inconclusive results are not listed. Calls of active or inactive are those of the source. How the source made its calls, unless noted: active means hit-call score of the fitted dose curve at least 0.9, where 1 is the maximum; inconclusive means response in the unintended direction; inactive means score below 0.9.

What was measured:
[1] = read-out: X-box binding protein 1 (XBP1), XBP1 (gene 7494); assay: LTEA_HepaRG_XBP1: Life Technologies and Expression Analysis (LTEA) Assay for X-box binding protein 1 (XBP1) using HepaRG (AID 2283540; active means hit-call score of the fitted dose curve at least 0.9, where 1 is the maximum; inactive means score below 0.9); conditions: mRNA level, 48 h; actives raise or lower the signal
How it was run: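 Transcript levels of XBP1, measured by qRT-PCR and normalised to three housekeeping genes, were fitted bidirectionally relative to 0.5% DMSO controls. Human HepaRG cells received eight-point half-log dilutions from 100 uM for 48 h.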

[2] = LTEA_HepaRG_LDH_cytotoxicity: Cytotoxicity Assessment in the Life Technologies and Expression Analysis (LTEA) Assay (AID 2283563)
How it was run: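 Cells were thawed and plated for 48 h. Medium was then replaced with serum-free induction medium. Chemicals (8 half-log points, maximum 100 uM, 0.5% DMSO) were added in duplicate for 48 h, after which spent medium was assayed for LDH.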

[3] = molecular target: Cellular tumor antigen p53 (Homo sapiens) (UniProt P04637); assay: TOX21_p53_BLA_p2_ratio: Tox21 HCT-116 p53 Agonism Beta-lactamase Assay, Ratio, Phase 2 (AID 2283592)
Cellular tumor antigen p53 (Homo sapiens), sequence (P04637 whole entry, looked up): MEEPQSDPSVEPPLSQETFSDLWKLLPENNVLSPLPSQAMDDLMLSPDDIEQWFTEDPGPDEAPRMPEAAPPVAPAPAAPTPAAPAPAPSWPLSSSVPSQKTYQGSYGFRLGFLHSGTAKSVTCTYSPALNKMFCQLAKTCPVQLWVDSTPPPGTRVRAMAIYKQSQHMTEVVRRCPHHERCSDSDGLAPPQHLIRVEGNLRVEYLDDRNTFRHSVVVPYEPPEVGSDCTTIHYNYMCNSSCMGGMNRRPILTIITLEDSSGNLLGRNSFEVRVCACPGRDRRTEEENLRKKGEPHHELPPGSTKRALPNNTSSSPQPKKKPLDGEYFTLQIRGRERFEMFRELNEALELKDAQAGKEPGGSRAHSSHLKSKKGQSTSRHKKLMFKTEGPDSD
How it was run: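 Plated HCT116 p53-bla cells (4000/well) received compound after 5 h, then 16 h at 37C/5% CO2. CCF4-AM added, 2 h RT. Ratio of 460 to 530 nm emission taken as the p53 reporter signal.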

[4] = molecular target: Cellular tumor antigen p53 (Homo sapiens) (UniProt P04637); assay: TOX21_p53_BLA_p3_ratio: Tox21 HCT-116 p53 Agonism Beta-lactamase Assay, Ratio, Phase 3 (AID 2283596)
How it was run: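 Cells were seeded at 4000/well, rested 5 h at 37C, then dosed with DMSO compound solutions (217-fold dilution) for 16 h. CCF4-AM substrate was loaded for 2 h at room temperature, and the 460/530 nm emission ratio was fitted for gain of signal versus DMSO.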

[5] = TOX21_p53_BLA_p4_viability: Viability Assessment in the Tox21 HCT-116 p53 Agonism Beta-lactamase Assay, Phase 4 (AID 2283597);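 further: hits lower the luminescence signal meaning cytotoxicity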
How it was run: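 Readout: ATP luminescence (CellTiter-Glo), measured 30 min after reagent addition at RT. The reagent followed a 2 h CCF4-AM incubation, and the cells had been exposed to compound for 16 h at 37C.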

[6] = molecular target: Cellular tumor antigen p53 (Homo sapiens) (UniProt P04637); assay: TOX21_p53_BLA_p5_ratio: Tox21 HCT-116 p53 Agonism Beta-lactamase Assay, Ratio, Phase 5 (AID 2283599)
How it was run: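 HCT-116 cells carrying a p53-inducible beta-lactamase reporter were seeded at 4000 cells/well and dosed after 5 h with compound in DMSO (217-fold dilution). After 16 h at 37C, CCF4-AM substrate was added for 2 h, and the 460/530 nm emission ratio was scored as gain-of-signal versus DMSO.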

[7] = TOX21_p53_BLA_p5_viability: Viability Assessment in the Tox21 HCT-116 p53 Agonism Beta-lactamase Assay, Phase 5 (AID 2283600)
How it was run: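 Workflow: seed 4000 cells per well, wait 5 h, add compounds (DMSO, 217-fold dilution), incubate 16 h, load CCF4-AM 2 h, add CellTiter-Glo, read luminescence after 30 min.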

[8] = molecular target: Cellular tumor antigen p53 (Homo sapiens) (UniProt P04637); assay: TOX21_p53_BLA_p4_ratio: Tox21 HCT-116 p53 Agonism Beta-lactamase Assay, Ratio, Phase 4 (AID 2283601)
How it was run: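 HCT116 cells carrying an inducible beta-lactamase reporter were plated at 4000 cells/well, rested 5 h, then exposed to compounds in DMSO (217-fold dilution) for 16 h at 37C. CCF4-AM substrate was loaded 2 h at room temperature; 460/530 nm emission ratio scored gain-of-signal versus DMSO.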

[9] = Tanguay_ZF_120hpf_MORT_legacy: (Legacy) Oregon State University Tanguay Lab 120 Hour Post-fertilization zebrafish Assay for Mortality (AID 2283633)
How it was run: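 5D WT zebrafish, chorion removed 4 hpf; 1 embryo/well from 6 hpf; static exposure to 120 hpf, 28C, dark, sealed. Final DMSO 0.64%. Readout: binary mortality, brightfield, 24 + 120 hpf; DMSO as negative control.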

[10] = Tanguay_ZF_120hpf_YSE_legacy: (Legacy) Oregon State University Tanguay Lab 120 Hour Post-fertilization zebrafish Assay for Yolk Sac Edema (AID 2283634);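 on AC50: actives raise the incidence of yolk sac edema above the DMSO baseline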
How it was run: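 Dechorionate (pronase, 4 hpf) → place one 6 hpf embryo per well → static compound exposure, sealed and foil-covered, 28C, to 120 hpf → record yolk sac edema as present or absent. Final DMSO 0.64%.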

[11] = Tanguay_ZF_120hpf_AXIS_legacy: (Legacy) Oregon State University Tanguay Lab 120 Hour Post-fertilization zebrafish Assay for Body Axis Malformation (AID 2283635);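 on AC50: potency for an increased fraction of larvae scored with body axis malformation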
How it was run: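 Chorion is removed with pronase at 4 hpf, then single 6 hpf embryos are dosed (final DMSO 0.64%) and held statically at 28C in sealed, foil-covered plates. At 120 hpf body axis malformation is recorded as present or absent.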

[12] = Tanguay_ZF_120hpf_SNOU_legacy: (Legacy) Oregon State University Tanguay Lab 120 Hour Post-fertilization zebrafish Assay for Snout Malformation (AID 2283637)
How it was run: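 Dechorionated zebrafish, individually housed from 6 hpf in covered, sealed wells at 28C with 0.64% DMSO vehicle, were examined at 120 hpf for snout malformation. Responses were binary and analysed positive-direction relative to DMSO.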

[13] = Tanguay_ZF_120hpf_JAW_legacy: (Legacy) Oregon State University Tanguay Lab 120 Hour Post-fertilization zebrafish Assay for Jaw Malformation (AID 2283638);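 on AC50: active means more embryos with jaw malformation than DMSO controls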
How it was run: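 Steps: dechorionate 4 hpf embryos (pronase); plate 1/well at 6 hpf; add test chemical, 0.64% DMSO final; seal, cover, hold at 28C statically to 120 hpf; score jaw defect presence/absence microscopically. Dead embryos not scored.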

[14] = Tanguay_ZF_120hpf_OTIC_legacy: (Legacy) Oregon State University Tanguay Lab 120 Hour Post-fertilization zebrafish Assay for Otic Vesicle Malformation (AID 2283639)
How it was run: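 Statically exposed wild-type 5D zebrafish embryos, kept sealed and dark at 28C through 120 hours post fertilization, were examined by brightfield microscopy for otic vesicle defects. Responses were recorded as present or absent and analysed relative to DMSO.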

[15] = Tanguay_ZF_120hpf_BRAI_legacy: (Legacy) Oregon State University Tanguay Lab 120 Hour Post-fertilization zebrafish Assay for Brain Malformation (AID 2283641)
How it was run: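 Wild-type 5D larvae, static waterborne exposure to 120 hpf, 28C, 0.64% v/v DMSO. Brightfield scoring of brain defects, binary; dead embryos excluded. Positive ctrl 5uM trimethyltin chloride.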

[16] = Tanguay_ZF_120hpf_EYE_legacy: (Legacy) Oregon State University Tanguay Lab 120 Hour Post-fertilization zebrafish Assay for Eye Malformation (AID 2283636);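 further: binary presence or absence of eye malformation scored by brightfield in 120 hpf larvae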
How it was run: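 Static waterborne exposure of dechorionated zebrafish embryos (strain Tropical 5D), 6 to 120 hpf, sealed plates at 28C, 0.64% DMSO vehicle. Eye malformation is scored as a binary endpoint, with gain of signal analysed relative to DMSO.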

[17] = Tanguay_ZF_120hpf_PE_legacy: (Legacy) Oregon State University Tanguay Lab 120 Hour Post-fertilization zebrafish Assay for Pericardial Edema (AID 2283640);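 on AC50: potency for increased incidence of pericardial edema versus DMSO baseline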
How it was run: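 Embryos from wild-type 5D adults were staged, then dosed in 0.64% DMSO. They were kept sealed in the dark at 28C until 120 hpf. Pericardial edema was then recorded as present or absent.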

[18] = TOX21_p53_BLA_p2_viability: Viability Assessment in the Tox21 HCT-116 p53 Agonism Beta-lactamase Assay, Phase 2 (AID 2283591);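 further: compound exposure lasted 16 h at 37 °C; actives lower the ATP signal meaning cytotoxicity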
How it was run: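 HCT-116 p53-bla cells (4000/well) rested 5 h at 37C, then received compounds in DMSO (217-fold dilution) for 16 h at 37C, 5% CO2. After the CCF4 read, CellTiter-Glo was added; ATP luminescence was read after 30 min at room temperature.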

[19] = TOX21_p53_BLA_p3_viability: Viability Assessment in the Tox21 HCT-116 p53 Agonism Beta-lactamase Assay, Phase 3 (AID 2283593);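 further: cells exposed to compound for 16 h before reading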
How it was run: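 HCT-116 cells (4000/well) rested 5 h at 37C, then got DMSO compounds by pin tool (217-fold dilution) for 16 h at 37C, 5% CO2. After the bla read, CellTiter-Glo was added and luminescence read at 30 min, room temperature.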

COC(=O)c1c(C(F)F)nc(C(F)(F)F)c(C2=NCCS2)c1CC(C)C
outcome [1]: inactive | outcome [2]: inactive | outcome [3]: inactive | outcome [4]: inactive | outcome [5]: inactive | outcome [6]: inactive | outcome [7]: inactive | outcome [8]: inactive | outcome [9]: inactive | outcome [10]: inactive | outcome [11]: inactive | outcome [12]: inactive | outcome [13]: inactive | outcome [14]: inactive | outcome [15]: inactive

CCNC(=O)NC(=O)C(C#N)=NOC
outcome [1]: inactive | outcome [2]: inactive | AC50 [10]: 37.8 µM (active) | AC50 [11]: 46 µM (active) | AC50 [16]: 51.5 µM (active) | AC50 [12]: 24.5 µM (active) | AC50 [13]: 19.6 µM (active) | outcome [14]: inactive | AC50 [17]: 47 µM (active) | outcome [15]: inactive

CCOc1nc(F)cc2nc(S(=O)(=O)Nc3c(Cl)cccc3Cl)nn12
outcome [1]: inactive | outcome [4]: inactive | outcome [5]: inactive | outcome [8]: inactive | outcome [9]: inactive | outcome [11]: inactive | outcome [12]: inactive | outcome [13]: inactive | outcome [14]: inactive | outcome [17]: inactive | outcome [15]: inactive

COCc1cnc(C2=NC(C)(C(C)C)C(=O)N2)c(C(=O)O)c1 (configuration not stated)
outcome [1]: inactive | outcome [2]: inactive | outcome [9]: inactive | outcome [10]: inactive | outcome [12]: inactive | outcome [13]: inactive | outcome [17]: inactive | outcome [15]: inactive

CC(C)=CC1C(C(=O)OCc2coc(Cc3ccccc3)c2)C1(C)C (configuration not stated)
outcome [1]: inactive | outcome [2]: inactive | outcome [9]: inactive | outcome [10]: inactive | outcome [11]: inactive | outcome [16]: inactive | outcome [12]: inactive | outcome [13]: inactive | outcome [14]: inactive | outcome [15]: inactive

Clc1nc(Cl)nc(Nc2ccccc2Cl)n1
outcome [1]: inactive | outcome [2]: inactive | outcome [18]: inactive | outcome [3]: inactive | outcome [5]: inactive | outcome [7]: inactive | outcome [8]: inactive | outcome [9]: inactive | outcome [10]: inactive | outcome [11]: inactive | outcome [13]: inactive | outcome [17]: inactive

CC(C)Nc1nc(Cl)nc(NC(C)C)n1
outcome [1]: inactive | outcome [2]: inactive | outcome [3]: inactive | outcome [4]: inactive | outcome [8]: inactive | outcome [9]: inactive | outcome [10]: inactive | outcome [11]: inactive | outcome [12]: inactive | outcome [13]: inactive | outcome [14]: inactive | outcome [15]: inactive

CCOP(=S)(OCC)Oc1nc(Cl)n(C(C)C)n1
outcome [1]: inactive | outcome [2]: inactive | outcome [3]: inactive | outcome [4]: inactive | outcome [8]: inactive | outcome [9]: inactive | AC50 [10]: 37.4 µM (active) | AC50 [11]: 14.4 µM (active) | outcome [16]: inactive | outcome [12]: inactive | outcome [13]: inactive | outcome [15]: inactive

CC1(C)CON(Cc2ccccc2Cl)C1=O
outcome [1]: inactive | outcome [2]: inactive | outcome [19]: inactive | outcome [4]: inactive | outcome [5]: inactive | outcome [9]: inactive | outcome [10]: inactive | outcome [16]: inactive | outcome [12]: inactive | outcome [13]: inactive | outcome [14]: inactive | outcome [15]: inactive

Nc1cnn(-c2ccccc2)c(=O)c1Cl
outcome [1]: inactive | outcome [2]: inactive | outcome [18]: inactive | outcome [3]: inactive | outcome [4]: inactive | outcome [7]: inactive | outcome [8]: inactive | outcome [9]: inactive | outcome [10]: inactive | outcome [11]: inactive | outcome [12]: inactive | outcome [13]: inactive | outcome [14]: inactive | outcome [17]: inactive | outcome [15]: inactive

COc1cc(OC)nc(NC(=O)NS(=O)(=O)c2ncccc2OCC(F)(F)F)n1
outcome [1]: inactive | outcome [2]: inactive | outcome [18]: inactive | outcome [19]: inactive | outcome [4]: inactive | outcome [5]: inactive | outcome [6]: inactive | outcome [8]: inactive | outcome [9]: inactive | outcome [10]: inactive | outcome [11]: inactive | outcome [12]: inactive | outcome [13]: inactive | outcome [14]: inactive | outcome [15]: inactive
